The results in this text go back to PubChem BioAssay.

Active and inactive are the calls of the source. No rule for the calls is given here.

This assay has as its system Aerobactin synthetase IucA (Klebsiella pneumoniae hvKP1). The assay can be described thus: IucA enzyme inhibition, primary screen, biochemical, Spectrum library (AID 1346200).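 Also: 100% = wells without compound and 0% = wells lacking enzyme.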 To be noted: malachite green pyrophosphate, A620, at 8 µM, stronger effect = lower value.
On to `C[C@@H]1CC[C@@]2(OC1)OC1C(O)C3C4CC[C@H]5C[C@H](O[C@@H]6O[C@H](CO)[C@H](O[C@@H]7O[C@H](CO)[C@@H](O)[C@H](O[C@@H]8OC[C@@H](O)[C@H](O)[C@H]8O)[C@H]7O[C@@H]7O[C@H](CO)[C@H](O)[C@H](O[C@@H]8O[C@H](CO)[C@@H](O)[C@H](O)[C@H]8O)[C@H]7O)[C@H](O)[C@H]6O)[C@H](O)C[C@]5(C)C4CC[C@]3(C)C1[C@@H]2C` (stereo not given in full), for which the activity remaining is 111% (inactive). With `CN(CCC(N)CC(=O)N[C@H]1C=CC(n2ccc(N)nc2=O)O[C@@H]1C(=O)O)C(=N)N` (stereo not given in full), the activity remaining is 109% (inactive). The result for `CC1(C)C(=O)C=C[C@@]2(C)C1C[C@@H](O)[C@]1(C)C2CC[C@@]2(C)[C@H](c3ccoc3)OC(=O)[C@H]3O[C@]321` (stereo not given in full) reads 88.4% (inactive). To `C[C@H]1OC(O[C@H]2[C@@H](O)CC(O[C@H]3[C@@H](O)C[C@H](O[C@H]4CC[C@]5(C)C6CC[C@]7(C)[C@@H](C8=CC(=O)OC8)[C@@H](O)C[C@]7(O)[C@@H]6CC[C@@H]5C4)O[C@@H]3C)O[C@@H]2C)C[C@H](O)C1O` (stereo not given in full) belongs 115% (inactive); to `C[C@]12CCC3C(CC[C@H]4C[C@@H](O)CC[C@]34C)C1CCC2=O` (stereo not given in full), 102% (inactive); to `C[C@@H]1CC(Cl)CC[C@H]1C(=O)OC(C)(C)C` (stereo not given in full), 119% (inactive). The result for `COc1cc2c(cc1OC)[C@@]13CCN4CC5=CCOC6CC(=O)N2C1[C@H]6[C@H]5C[C@H]43` (stereo not given in full) reads 105% (inactive); that for `COC[C@]12CN(C=O)C3[C@@H]4[C@H](OC)C1[C@]3(C1CC3(O)C(OC)C(O)C4(OC(C)=O)C1C3OC(=O)c1ccccc1)[C@@H](OC)C[C@H]2O` (stereo not given in full), 118% (inactive). As for `CC1CC[C@]2(NC1)O[C@H]1CC3C4CC[C@H]5C[C@@H](O)CC[C@]5(C)C4CC[C@]3(C)[C@H]1[C@@H]2C` (stereo not given in full), the activity remaining was 96.8% (inactive).

With `CC(C)c1cc2c(c(O)c1O)[C@@]1(C(=O)O)CCCC(C)(C)C1CC2` (stereo not given in full), the activity remaining was 114% (inactive).
